Laboratory results taken from the supplement of paper PMC6555819.

Experiments:
Test in all cases: PBM binding z-score (relative to random genomic background probes); higher = stronger binding; sequences stand for … in GC…GCGATTGACAGCGTAGAATGAAGG
[1] = tested on: RARb homodimer (NR concentration 270 nM)
Procedure, shortened: (§1)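 Ligand-free nuclear receptor dimers were applied to custom Agilent 4×180K protein-binding microarrays whose double-stranded probes carried direct-repeat seeds, single-nucleotide variants, half-site ablations and random human genomic background sequences in 34-nt variable regions. Incubation lasted 1 h. Binding z-scores were computed against the random background probes from regression-normalized fluorescence.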

[2] = tested on: RARg:RXRa (NR concentration 270 nM, RXRa partner concentration 90 nM)
Procedure, shortened: as §1

[3] = tested on: RARg homodimer (NR concentration 270 nM)
Procedure, shortened: as §1

[4] = tested on: RXRa DBDmut IVT, anti-RXR (DBD mutation: RXRa K156A/R161A, NR concentration 90 nM)
Procedure, shortened: as §1

[5] = tested on: THRa:RXRa (NR concentration 90 nM, RXRa partner concentration 90 nM)
Procedure, shortened: as §1

[6] = tested on: THRa homodimer (NR concentration 90 nM)
Procedure, shortened: as §1

[7] = tested on: VDR homodimer (NR concentration 270 nM)
Procedure, shortened: as §1

[8] = tested on: RXRa homodimer (NR concentration 180 nM)
Procedure, shortened: as §1

[9] = tested on: VDR:RXRa (NR concentration 270 nM, RXRa partner concentration 90 nM)
Procedure, shortened: as §1

Sequence | PBM binding z-score [1] | PBM binding z-score [2] | PBM binding z-score [3] | PBM binding z-score [4] | PBM binding z-score [5] | PBM binding z-score [6] | PBM binding z-score [7] | PBM binding z-score [8] | PBM binding z-score [9]
CAAACTAGGTCACGAAAGGTCAAAGCCGAATGAC | 5.98 | 8.01 | 8.56 | 2.11 | 5.07 | 2.55 | 3.58 | – | –
CCTACTGGGCCACGAAAGGTCCTTGATTCAGTGA | 0.647 | 0.00978 | 0.301 | -0.311 | 0.686 | -0.289 | -0.692 | – | –
CCCACTGGGCCATTCAGAGGTCATTGATCATATG | 4.3 | 4.48 | 3.31 | 0.382 | 3.43 | 1.52 | 3.25 | – | –
TCTAGCTGGTCAAAGGTCACACACTCGAAATGCG | 5.13 | 7.3 | 6.69 | 1.15 | 3.88 | 1.36 | 1.86 | – | –
ATCGAAAGGTCGCAGGTGAGTATACCCACCCGAA | 3.04 | 4.73 | 4.6 | 0.648 | 2.57 | 0.171 | 0.597 | – | –
TCTTGTAGGTCAAAGGTTAAGAAAGCCGAAGCCT | 3.84 | 7.23 | 5.61 | 1.98 | 3.76 | 0.452 | 0.881 | – | –
TGAATGACGTTAAAGATCAGGGAACGTGGCGTCG | -0.807 | 0.00646 | 0.113 | -0.922 | -0.478 | -0.747 | -0.61 | – | –
CCTACTGGGCCATACAGAGGTCATTGATCATATG | 3.98 | 4.45 | 3.22 | 0.759 | 3.15 | 1.47 | 4.19 | – | –
CGTCCAAGGTCAATGCTAGGCCAGTGAAAGCATT | 3.99 | 6.23 | 6.11 | 3.55 | 3.96 | 2.15 | 2.49 | – | –
CCTACGGGGCCAAGGTCATTGATCAGTCAAAGCA | 3.51 | 4.02 | 3.77 | 1.21 | 3.47 | 2.04 | 3.09 | – | –
CCTTCTGGGCCATTCAGAGGTCATTGATCATATG | 4.13 | 4.56 | 3.3 | 1.38 | 3.31 | 1.51 | 3.47 | – | –
ATATGCAGGTTATCGGGTCATTCAGTTTGCGCAT | 2.95 | 3.29 | 2.2 | 1.56 | 3.49 | 2.55 | 4 | – | –
CCTAGTTGGTCAGGAGGCCACACACCGGATATGA | 1.51 | 0.776 | 1.23 | -0.19 | 0.326 | 0.708 | 0.435 | – | –
TGAATGAGGTTAAAGGTCAGGGAACGTGGCGTCG | 4.57 | 7.13 | 5.51 | 1.87 | 4.33 | 1.94 | 2.81 | – | –
TTACCAAGGTGAAAGGTCATTGATGCACGCCTTG | 4.75 | 6.91 | 5.06 | 1.85 | 4.42 | 1.64 | 3.32 | – | –
ATCGAAAGGTCGACGAGGTGAGTATGCACCGTTT | 3.07 | 4.29 | 4.29 | 1.3 | 3.73 | 0.762 | 1.03 | – | –
CTCGAAAGGGCGTGCTCAGGTGAGTATACCAAAC | 0.741 | 0.917 | 0.829 | 0.316 | 2.23 | 0.261 | -0.046 | – | –
CAAACTAGGTCACAGAGGTCAAAGTTCGTGCGTA | 5.64 | 7.52 | 7.81 | 3.36 | 4.93 | 3.18 | 7.28 | – | –
TCTGCTAGGTCAGGTGGTCAGCTAACGAGCTGCC | 2.83 | – | 3.58 | 0.176 | 1.77 | 0.331 | -0.539 | 1.66 | 0.132
TCGAGTGGGTTACGGGGGCATTCAGGGATGAAGA | 2.26 | – | 2.35 | 2.33 | 4.08 | 2.2 | 3.66 | 2.74 | 4.27
CCTTACGGGTCAGGGTTATAGCACGGGTGGTACG | 2.89 | – | 3.8 | -0.999 | 2.29 | 0.154 | 0.894 | 3.87 | –
CGAACTAGGTCAACGACAGTGAATCTCCGCACGC | 2.87 | – | 4.2 | 1.61 | 2.54 | 1.08 | 0.435 | 2.45 | –
CGAACTAGGTCACCAGGACAGCGAAGAGGTTGGA | 3.27 | – | 5.1 | 1.22 | 3.27 | 1.62 | 0.423 | 3.19 | 1.88
CGTCCAAGGTCATGGGAGGTCAGTGAAGACAGAT | 5.85 | – | 7.97 | 3.73 | 5.51 | 3.83 | 4.5 | 7.56 | –
TTACCAAGGTTAAAGGTCGTTGATGCACGCCTTG | 3.04 | 5.05 | 3.09 | 1.88 | 3.63 | 0.88 | 2.29 | – | –
ATCGAAAGGTCGACGAGGAGAGTATACACCGTTT | 2.37 | – | 3.81 | 1.18 | 2.27 | -0.0264 | 0.681 | 3.91 | 3.3
CCTAGTTGGTCAGGAGGTCACAAACCGGATATGA | 3.97 | – | 4.1 | 0.534 | 3.31 | 2.01 | 2.44 | 4.38 | 3.4
GCTGCTAGGTCAACTGATGGTGAGCTAAAGCTCG | 3.06 | – | 5.32 | 1.5 | 2.86 | 0.689 | -0.42 | 2.69 | 1.13
ATCGAACGGTCGACGAGGTGAGTATACACCGTTT | 0.461 | 0.635 | 1.21 | -0.546 | 1.26 | 0.292 | -0.356 | – | –
CGAACTAGGTGATTGACAGGACAGTGAATAGTAA | 0.647 | – | 0.266 | 0.246 | 0.755 | 0.252 | 0.00262 | -0.176 | -0.0545
